Consider 15 compounds from PubChem BioAssay.

The target of test [1] is Nuclear receptor coactivator 3 (Homo sapiens) (UniProt Q9Y6Q9). Description: NCOA3 GAL4-fusion reporter inhibition – cell-based, luminescence, quadruplicate, confirmation (AID 588792;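 active means mean inhibition over 43.08%, the solvent-only control mean plus 3 SD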;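 further: 0% = DMSO treated cells and 100% = gossypol at 36 µM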). The settings on record: HEK293 GAL4-SRC3 luciferase reporter, at 3.6 µM, active compounds read high. Background: A reporter such as luciferase makes a cellular process visible.
In test [2] the test system is transactivating tegument protein VP16 (Human herpesvirus 1), Gal4-VP16 luciferase reporter. Kind of test: repression of VP16-driven luciferase reporter – cell-based, luminescence, high throughput, counter-screen for SRC3 inhibitor project (AID 588794; in the data active means inhibition above about 30%). The note with it: mammalian cells, at 3.6 µM, active compounds read high.
Test [3] concerns the target Nuclear receptor coactivator 1 (Homo sapiens) (UniProt Q15788). Description: NCOA1 GAL4-fusion reporter inhibition – cell-based, luminescence, quadruplicate, confirmation (AID 588820).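 Further: 0% = DMSO wells and 100% = gossypol 36 µM treated wells.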 The settings on record: HEK293 GAL4-SRC1 luciferase reporter, at 3.6 µM, active compounds read high.
Test [4] in a line: repression of VP16-driven luciferase reporter – cell-based, luminescence, high throughput, counter-screen for SRC1 inhibitor project (AID 588824; in the data active means inhibition above about 25%). The settings on record: cell-based VP16 transactivation luciferase luminescence; at 3.6 µM; active compounds read high.
The nature of test [5]: StAR promoter reporter inhibitors, counter-screen for LRH-1 inverse agonist project, cell-based, luminescence, high throughput (AID 651611; in the data active means inhibition above about 28%). The settings on record: StAR promoter luciferase reporter counterscreen, at 3.6 µM, active compounds read high. (In general: The purpose of a counterscreen is to sort out artefacts and off-target activity.)
Test [6] addresses Nuclear receptor subfamily 5 group A member 2 (Homo sapiens) (UniProt O00482). Kind of test: NR5A2 activity suppression in reporter cells – cell-based, luminescence, confirmation (AID 651613; in the data active means inhibition above about 42%;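 further: HEK293T cells co-transfected with LRH-1 and StAR promoter luciferase reporter; 0% = vehicle wells and 100% = parental cells lacking receptor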). The settings on record: cell-based LRH-1 luciferase reporter, inverse agonism; at 3.6 µM; active compounds read high.
The target of test [7] is Steroidogenic factor 1 (Homo sapiens) (UniProt Q13285). Kind of test: inverse agonism at SF1 nuclear receptor – cell-based, luminescence, high throughput, counter-screen for LRH-1 inverse agonist project (AID 651614; in the data active means inhibition above about 44%;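 further: cells cotransfected with StAR promoter reporter and SF1 expression vector; 0% = vehicle on cells with receptor and 100% = vehicle on cells lacking receptor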). The settings on record: cell-based SF1 luciferase reporter, at 3.6 µM, active compounds read high.
Test [8] in a line: compounds suppressing VP16-driven luciferase signal – cell-based, luminescence, high throughput, counter-screen for LRH-1 inverse agonist project (AID 651615; in the data active means inhibition above about 33%). The note with it: Gal4-VP16 luciferase reporter cells, at 3.6 µM, active compounds read high.
Test [9] has as its target Photoreceptor-specific nuclear receptor (Homo sapiens) (UniProt Q9Y5X4). Description: retest of NR2E3-NCOR disrupting agonists – cell-based, luminescence, CHO-S two-hybrid, confirmation (AID 624378;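 active means average inhibition above a cutoff equal to the mean inhibition of all tested compounds plus one SD, cut at about 70% in these data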;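 further: 0% = DMSO in NR2E3 cells and 100% = DMSO in cells lacking NR2E3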). The settings on record: CHO-S mammalian two-hybrid NR2E3-NCOR, luciferase luminescence; at 3.98 µM; active compounds read high.
Test [10] can be described thus: nonselective effects on VP16 transactivation – cell-based, luminescence, CHO-S, high throughput, counter-screen for NR2E3 agonist project, confirmation (AID 624379;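 active means mean inhibition above a cutoff equal to the average over all tested compounds plus one standard deviation, cut at about 70% in these data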;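 further: 0% = DMSO with VP16-transfected cells and 100% = DMSO with cells lacking VP16; higher means less reporter light so more repression of VP16 activity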). The note with it: CHO-S GAL4-VP16 luciferase reporter, at 3.98 µM, active compounds read high.
Test [11] relates to transactivating tegument protein VP16 (Human herpesvirus 1). Kind of test: compounds suppressing VP16-driven luciferase signal – cell-based, luminescence, single concentration, counter-screen for SRC2 inhibitor project (AID 652007; in the data active means inhibition above about 36%). The settings on record: cell-based VP16 transactivation luciferase reporter, at 8.9 µM, active compounds read high.
Test [12] addresses Nuclear receptor coactivator 2 (Homo sapiens) (UniProt Q15596). Kind of test: inhibition of GAL4-SRC2 driven luciferase expression – cell-based, luminescence, HEK293, triplicate, confirmation (AID 652008;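 active means mean inhibition above 46.5%, the solvent-only control mean plus 3 SD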;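 further: 0% = DMSO-treated cells and 100% = Gossypol at 36 µM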). The note with it: HEK293 GAL4-SRC2 luciferase reporter, at 8.9 µM, active compounds read high.
Test [13] is described as follows: VP16-driven transactivation reporter suppression – cell-based, luminescence, HEK293, counter-screen for COUP-TFII antagonist project (AID 687007; in the data active means inhibition above about 13%). The settings on record: HEK293 Gal4-VP16 luciferase reporter, at 8.5 µM, active compounds read high.
Test [14] has as its target COUP transcription factor 2 (Homo sapiens) (UniProt P24468). Description: retest of COUP-TFII reporter suppressors – cell-based, luciferase reporter, HEK293, triplicate, confirmation (AID 687008;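 active means mean inhibition over three repeats above a set limit taken from the earlier primary screen, cut at about 38% in these data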;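 further: 100% = cells given the luciferase reporter alone without the COUP-TF2 vector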). The note with it: HEK293 NGFI-A luciferase reporter, luminescence; at 8.5 µM; active compounds read high.

Structures are written as SMILES. Values without a mark were called inactive. The list shows a part of the results. The source made the active and inactive calls.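 How the source made its calls, unless noted: active means mean inhibition above 46.68%, the untreated control wells mean plus 3 SD; inactive means the rest.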

Nuclear receptor coactivator 2 (Homo sapiens), sequence (Q15596 whole entry, looked up, the tested form may be a part): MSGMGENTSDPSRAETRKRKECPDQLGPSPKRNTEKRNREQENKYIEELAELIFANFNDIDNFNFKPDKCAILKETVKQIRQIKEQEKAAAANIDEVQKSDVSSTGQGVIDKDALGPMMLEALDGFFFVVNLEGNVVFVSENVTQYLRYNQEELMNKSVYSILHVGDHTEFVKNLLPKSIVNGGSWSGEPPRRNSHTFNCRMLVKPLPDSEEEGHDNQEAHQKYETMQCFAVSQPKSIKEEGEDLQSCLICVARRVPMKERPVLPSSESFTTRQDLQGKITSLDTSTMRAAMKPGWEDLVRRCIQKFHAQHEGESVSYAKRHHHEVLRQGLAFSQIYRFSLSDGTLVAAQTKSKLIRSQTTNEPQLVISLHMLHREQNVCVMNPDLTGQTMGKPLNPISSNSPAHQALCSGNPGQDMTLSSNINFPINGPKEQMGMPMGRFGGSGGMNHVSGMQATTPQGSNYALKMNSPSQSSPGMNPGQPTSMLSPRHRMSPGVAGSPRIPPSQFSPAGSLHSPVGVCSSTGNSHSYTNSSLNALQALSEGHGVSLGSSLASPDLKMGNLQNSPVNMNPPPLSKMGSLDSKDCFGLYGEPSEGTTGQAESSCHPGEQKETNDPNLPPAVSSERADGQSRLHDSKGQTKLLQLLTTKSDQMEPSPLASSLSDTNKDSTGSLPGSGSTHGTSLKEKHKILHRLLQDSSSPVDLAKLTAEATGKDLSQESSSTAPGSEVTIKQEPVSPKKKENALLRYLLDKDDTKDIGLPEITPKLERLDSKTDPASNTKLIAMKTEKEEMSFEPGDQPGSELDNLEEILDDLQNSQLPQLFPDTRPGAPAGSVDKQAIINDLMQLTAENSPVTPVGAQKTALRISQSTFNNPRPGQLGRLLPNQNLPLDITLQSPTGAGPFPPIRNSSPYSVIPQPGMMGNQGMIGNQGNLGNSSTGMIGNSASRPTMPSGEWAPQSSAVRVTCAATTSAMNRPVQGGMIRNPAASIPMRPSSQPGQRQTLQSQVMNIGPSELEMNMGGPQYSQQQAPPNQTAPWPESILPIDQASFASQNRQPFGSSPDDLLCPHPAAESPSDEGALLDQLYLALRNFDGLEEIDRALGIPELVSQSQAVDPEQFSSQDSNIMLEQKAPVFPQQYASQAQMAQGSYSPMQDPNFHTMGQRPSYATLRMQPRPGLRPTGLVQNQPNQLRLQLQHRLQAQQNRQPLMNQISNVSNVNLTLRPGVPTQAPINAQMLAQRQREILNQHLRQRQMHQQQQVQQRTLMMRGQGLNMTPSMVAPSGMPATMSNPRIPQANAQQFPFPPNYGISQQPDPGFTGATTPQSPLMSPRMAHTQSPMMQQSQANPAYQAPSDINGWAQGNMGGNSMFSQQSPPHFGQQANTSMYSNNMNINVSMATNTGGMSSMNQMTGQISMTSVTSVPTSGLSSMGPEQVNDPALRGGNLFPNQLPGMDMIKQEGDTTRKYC
Steroidogenic factor 1 (Homo sapiens), sequence (Q13285 whole entry, looked up, the tested form may be a part): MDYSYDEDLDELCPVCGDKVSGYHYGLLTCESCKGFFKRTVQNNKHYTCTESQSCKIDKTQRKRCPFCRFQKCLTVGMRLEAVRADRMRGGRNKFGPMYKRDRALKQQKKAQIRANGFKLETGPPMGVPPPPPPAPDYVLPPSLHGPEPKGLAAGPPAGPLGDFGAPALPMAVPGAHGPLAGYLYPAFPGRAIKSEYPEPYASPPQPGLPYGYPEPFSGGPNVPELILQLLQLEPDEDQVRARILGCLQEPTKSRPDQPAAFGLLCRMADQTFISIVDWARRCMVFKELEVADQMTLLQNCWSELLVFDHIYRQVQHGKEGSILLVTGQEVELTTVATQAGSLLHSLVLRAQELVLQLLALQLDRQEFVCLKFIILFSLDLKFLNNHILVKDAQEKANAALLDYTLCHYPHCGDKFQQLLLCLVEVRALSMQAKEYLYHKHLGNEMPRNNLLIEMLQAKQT
Photoreceptor-specific nuclear receptor (Homo sapiens), sequence (Q9Y5X4 whole entry, looked up): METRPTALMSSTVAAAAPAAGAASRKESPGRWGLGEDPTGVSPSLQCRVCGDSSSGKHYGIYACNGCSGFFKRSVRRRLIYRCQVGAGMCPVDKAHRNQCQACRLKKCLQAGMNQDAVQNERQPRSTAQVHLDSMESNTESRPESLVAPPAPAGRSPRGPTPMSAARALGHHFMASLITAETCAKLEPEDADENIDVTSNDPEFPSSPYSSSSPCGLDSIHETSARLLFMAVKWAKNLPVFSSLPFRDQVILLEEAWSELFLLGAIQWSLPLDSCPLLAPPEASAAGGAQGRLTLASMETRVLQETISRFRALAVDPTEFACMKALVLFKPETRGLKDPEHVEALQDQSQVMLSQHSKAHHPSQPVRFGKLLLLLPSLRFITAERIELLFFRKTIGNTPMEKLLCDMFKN
Nuclear receptor coactivator 3 (Homo sapiens), sequence (Q9Y6Q9 whole entry, looked up, the tested form may be a part): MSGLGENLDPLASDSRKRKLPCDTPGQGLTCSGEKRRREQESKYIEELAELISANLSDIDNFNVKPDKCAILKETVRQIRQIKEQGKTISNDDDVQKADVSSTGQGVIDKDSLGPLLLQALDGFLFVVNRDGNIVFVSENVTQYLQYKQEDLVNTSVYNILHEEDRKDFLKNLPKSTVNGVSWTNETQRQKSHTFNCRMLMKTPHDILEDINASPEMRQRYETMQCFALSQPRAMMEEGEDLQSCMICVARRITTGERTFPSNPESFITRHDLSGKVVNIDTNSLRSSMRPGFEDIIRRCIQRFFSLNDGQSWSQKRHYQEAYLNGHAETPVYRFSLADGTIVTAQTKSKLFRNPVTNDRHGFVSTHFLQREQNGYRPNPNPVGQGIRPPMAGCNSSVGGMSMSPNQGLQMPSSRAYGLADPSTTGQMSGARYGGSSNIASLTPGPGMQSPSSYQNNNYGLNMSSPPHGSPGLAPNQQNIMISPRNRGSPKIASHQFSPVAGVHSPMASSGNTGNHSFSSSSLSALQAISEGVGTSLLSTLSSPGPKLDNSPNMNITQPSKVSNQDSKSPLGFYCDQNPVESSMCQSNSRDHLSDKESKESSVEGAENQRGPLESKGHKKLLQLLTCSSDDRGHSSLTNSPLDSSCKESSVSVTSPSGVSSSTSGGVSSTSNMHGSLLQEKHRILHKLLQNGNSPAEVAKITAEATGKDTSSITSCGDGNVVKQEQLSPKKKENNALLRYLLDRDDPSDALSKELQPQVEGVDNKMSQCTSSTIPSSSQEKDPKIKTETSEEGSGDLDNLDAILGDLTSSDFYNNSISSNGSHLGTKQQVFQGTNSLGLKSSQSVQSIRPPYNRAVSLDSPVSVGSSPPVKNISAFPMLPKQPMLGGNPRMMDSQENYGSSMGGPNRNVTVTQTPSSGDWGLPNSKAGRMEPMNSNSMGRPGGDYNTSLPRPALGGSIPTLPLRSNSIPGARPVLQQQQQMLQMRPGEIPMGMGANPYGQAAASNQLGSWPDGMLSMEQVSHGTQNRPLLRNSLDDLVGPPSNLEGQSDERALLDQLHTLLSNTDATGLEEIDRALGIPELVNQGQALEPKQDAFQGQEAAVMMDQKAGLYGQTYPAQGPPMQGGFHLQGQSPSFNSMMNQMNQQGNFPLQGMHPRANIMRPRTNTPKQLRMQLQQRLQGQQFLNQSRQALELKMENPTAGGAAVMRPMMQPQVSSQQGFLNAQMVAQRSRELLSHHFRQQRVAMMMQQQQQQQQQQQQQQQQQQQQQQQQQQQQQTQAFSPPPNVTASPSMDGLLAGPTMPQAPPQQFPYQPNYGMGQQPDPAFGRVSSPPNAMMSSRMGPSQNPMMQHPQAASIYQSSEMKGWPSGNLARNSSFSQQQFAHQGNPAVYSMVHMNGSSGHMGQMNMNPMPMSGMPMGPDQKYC
COUP transcription factor 2 (Homo sapiens), sequence (P24468 whole entry, looked up): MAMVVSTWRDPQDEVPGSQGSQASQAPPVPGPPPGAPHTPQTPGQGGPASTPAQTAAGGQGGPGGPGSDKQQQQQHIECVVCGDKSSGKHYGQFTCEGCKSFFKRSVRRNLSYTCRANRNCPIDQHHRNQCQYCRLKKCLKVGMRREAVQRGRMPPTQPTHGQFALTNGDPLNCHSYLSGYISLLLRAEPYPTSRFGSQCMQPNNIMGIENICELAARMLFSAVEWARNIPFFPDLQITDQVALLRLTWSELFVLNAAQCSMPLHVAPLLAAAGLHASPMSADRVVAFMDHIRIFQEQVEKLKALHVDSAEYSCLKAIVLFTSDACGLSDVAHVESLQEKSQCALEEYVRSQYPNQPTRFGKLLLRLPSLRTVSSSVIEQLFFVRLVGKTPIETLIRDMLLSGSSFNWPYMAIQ
Nuclear receptor subfamily 5 group A member 2 (Homo sapiens), sequence (O00482 whole entry, looked up): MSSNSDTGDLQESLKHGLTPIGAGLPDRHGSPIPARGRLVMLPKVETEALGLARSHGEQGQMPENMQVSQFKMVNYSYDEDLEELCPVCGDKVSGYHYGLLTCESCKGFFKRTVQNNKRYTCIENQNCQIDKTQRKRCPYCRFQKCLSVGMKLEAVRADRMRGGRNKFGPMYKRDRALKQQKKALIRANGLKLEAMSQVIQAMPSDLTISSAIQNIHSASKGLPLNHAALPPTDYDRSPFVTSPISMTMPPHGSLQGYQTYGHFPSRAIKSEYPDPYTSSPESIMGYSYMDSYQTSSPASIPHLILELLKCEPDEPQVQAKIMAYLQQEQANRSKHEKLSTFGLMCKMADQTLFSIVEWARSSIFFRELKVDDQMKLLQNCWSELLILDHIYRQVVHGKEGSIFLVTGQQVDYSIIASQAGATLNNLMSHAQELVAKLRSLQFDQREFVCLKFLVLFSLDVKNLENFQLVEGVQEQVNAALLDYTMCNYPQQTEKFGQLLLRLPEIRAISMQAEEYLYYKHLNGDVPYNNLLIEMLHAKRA

One may read the inhibition as the relative decrease from the control value, in per cent. For the compound `O=C1C(=O)c2cccnc2-c2ncccc21`, the inhibition in [1] is 99.2% (active); in [2], 97.1% (active); in test [3], 97.1% (active); in [4], 96.7% (active); in test [5] it was 99.4% (active); in test [6] it was 110% (active). In addition, the inhibition was 99.5% (active) in test [7] and 99.6% (active) in test [8].
In the case of `Cc1ccc(C)c(S(=O)(=O)N2CCN(c3ncnc4sccc34)CC2)c1`, the inhibition is 63.1% (active) in [1]; 59.6% (active) in test [2]; 57.9% (active) in test [3]; 56.5% (active) in test [4]; 93.9% (active) in test [9]; 82.7% (active) in test [10]. The inhibition in test [11] is 32.8%; in [12] it was 53.3% (active); in test [13], 20.1% (active); in test [14], 49.9% (active).
`Cc1cccc(-n2c(N)c(-c3nc4ccccc4n3C)c3nc4ccccc4nc32)c1`: the inhibition was -11.4% in [1]; -15% in test [2]; -14.8% in [3]; -15.4% in test [4]; 8.3% in [5]; -11.5% in test [6]. The inhibition in test [7] is 10.3%; in test [8], 1.82%.
Turning to `OC[C@H]1O[C@@H](n2cnc3c(NCc4ccco4)ncnc32)[C@H](O)[C@@H]1O`, the inhibition in test [1] was 58% (active); in [2] it was 44.6% (active); in test [3], 42.5%; in [4] it was 51.8% (active); in test [5], 55.1% (active); in [6], 52.9% (active). Further, the inhibition was 51.4% (active) in test [7] and 61.4% (active) in test [8].
Take `C=CCn1c(C)cc(C2=NNC(=NCC)SC2)c1C`: the inhibition was 87% (active) in [1]; 85.3% (active) in test [2]; 74.7% (active) in test [3]; 81% (active) in test [4]; 77.4% (active) in test [9]; 73% (active) in [10]. The inhibition was 82.1% (active) in test [5]; 75.7% (active) in test [6]; 79.8% (active) in [7]; 75.6% (active) in test [8]; 81.8% (active) in [11]; 93% (active) in test [12]. Also, the inhibition is 82% (active) in test [13] and 105% (active) in [14].
On to `O=C(Nc1ccc2c(c1)OCCO2)C1CCCC1`, for which the inhibition is 15.8% in test [1]; -21.9% in [2]; -2.87% in test [3]; -33.3% in [4]; 53.2% in [9]; 13.8% in [10]. The inhibition in test [11] is -46%; in [12], 51.9% (active).
As for `Cc1ccc(N(CCC#N)C(=O)CCl)cc1C`, the inhibition was 54.3% (active) in [1]; 14.7% in test [2]; 7.31% in test [3]; 28.4% (active) in test [4]; 14.8% in test [5]; 58.5% (active) in test [6]. For the same compound, the figures for the inhibition in test [7] and in test [8] were 49.2% (active) and 15.7%, respectively.
Regarding `OCCCNc1nccc(-c2cc(Nc3cccc(Cl)c3)ncn2)n1`, the inhibition in [1] was 95% (active); in [2], 95.2% (active); in test [3], 83.5% (active); in test [4], 95.1% (active); in test [9] it was 100% (active); in [10], 93.9% (active). Besides, the inhibition was 88.5% (active) in test [5]; 108% (active) in [6]; 96.5% (active) in [7]; 93.2% (active) in test [8]; 57.9% (active) in test [11]; 49.7% (active) in test [12]. The inhibition in test [13] is 6.3%; in [14] it was 31.2%.
Turning to `CCCCC(=O)NC(c1ccc(N(C)C)cc1)c1ccc2cccnc2c1O` (centres undefined), the inhibition in test [1] is 58.5% (active); in test [2], 43.9% (active); in test [3], 48% (active); in test [4], 55.9% (active).
`COc1ccc(Cn2c(-c3ccc(C)cc3)c[n+]3ccccc23)cc1`: the inhibition was 35.9% in [1]; 52.1% (active) in test [2]; 19.8% in test [3]; 54.5% (active) in test [4]; 50.2% (active) in test [5]; 96.1% (active) in test [6]. For the same compound, the inhibition in test [7] is 79.5% (active); in test [8], 74% (active).
On to `CCOc1cc(/C=C(/C#N)c2ccc(Cl)cc2)cc(Cl)c1OCC(=O)O`, for which the inhibition in test [1] is 51.4% (active); in test [2], 45.5% (active); in test [3], 29.6%; in test [4], 36.9% (active); in test [9], 62.7%; in test [10] it was 77.7% (active). Also, the inhibition was 77.6% (active) in test [11] and 91% (active) in test [12].
As to `CN(C(=O)OC(C)(C)C)c1ccc(-c2nc3ccccc3s2)cc1`, the inhibition in [1] was 87.1% (active); in test [2], 84.5% (active); in [3] it was 78.8% (active); in test [4] it was 76.6% (active); in [5] it was 75.6% (active); in test [6] it was 80.9% (active). In addition, the inhibition was 77.3% (active) in [7] and 78.5% (active) in test [8].
As for `COCCn1c(C)cc(C(=O)COC(=O)c2ccccc2Br)c1C`, the inhibition is 71.7% (active) in [1]; 57% (active) in test [2]; 46.2% in test [3]; 36.7% (active) in [4]; 57.1% (active) in test [5]; -4.05% in [6]. For the same compound, the inhibition in test [7] was 50.9% (active); in test [8], 16.6%.
With `CN(Cc1cnc2nc(N)nc(N)c2n1)c1ccc(C(=O)N[C@@H](CCC(=O)O)C(=O)O)cc1`, the inhibition in test [1] is 66.7% (active); in test [2], 12.6%; in [3], 35%; in [4] it was 8.93%; in test [5], 76.9% (active); in test [6], 54.9% (active). Moreover, the inhibition in [7] is 55.4% (active); in test [8], 22.7%.
For the compound `Cc1[nH]c(=O)c(C(=O)/C=C/c2ccccc2)c2c1CCCC2`, the inhibition in test [1] was 66.8% (active); in test [2] it was 56.1% (active); in test [3] it was 70.5% (active); in test [4] it was 57.9% (active); in test [9], 24.6%; in test [10], 48%. Moreover, the inhibition is 54.4% (active) in [5]; 71.7% (active) in test [6]; 68.2% (active) in test [7]; 74.8% (active) in test [8]; 50.1% (active) in test [11]; 63.9% (active) in test [12].
